This is an account of results in PubChem BioAssay AID602289 (National Center for Advancing Translational Sciences (NCATS), 2012).

The campaign covered roughly 2,400 compounds. About 40 (2%) were called active. Roughly 1% stayed inconclusive and do not appear here.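 How the source made its calls: active means inhibition at or above 60%; inconclusive means inhibition from 0% up to below 60%; inactive means no inhibition observed.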 For the sample, actives were picked, then their nearest neighbours and some compounds at random.

This test can be described thus: qHTS Assay for Small Molecule Inhibitors of Mitochondrial Division or Activators of Mitochondrial Fusion: Hit Validation in Malachite Green Assay.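 On inhibition: plate controls were DMSO wells with GTPase for no effect and protein-free buffer wells for full effect.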 The conditions noted are these: purified GTPase, malachite green phosphate release, A650; hits give high values. The source says: The budding yeast S. cerevisiae is a powerful system to study mitochondrial fusion. Unlike other organisms, yeast cells without functional mitochondrial DNA (mtDNA) can be propagated and studied as long as they maintain a mitochondrial compartment and are provided with a fermentable carbon source. When mitochondrial fusion is blocked in yeast, mitochondrial tubules rapidly fragment and division continues unopposed. Under conditions where fusion is compromised in mammalian cells, nearly identical changes in mitochondrial structure have been observed. Thus, these findings indicate that steady state mitochondrial structure in cells is a characteristic and specific indicator of fusion activity. Mounting evidence has pointed to a connection between mitochondrial dynamics and apoptosis in mammalian cells. These studies indicate that in mammalian cells mitochondrial dynamics are more integrated into cellular processes than in yeast cells and have evolved not only to distribute the organelle but also to aid in the regulation of cellular homeostasis. Mitochondrial fusion proteins attenuate apoptosis by inhibiting the release of cytochrome c from mitochondria, in part by controlling cristae structures. Thus, small molecules that inhibit mitochondrial fusion may promote apoptosis and potentially act as novel chemotherapeutics and stimulation of apoptosis has become an attractive target of anti-cancer therapies. To identify inhibitors of mitochondrial division, we exploit the growth phenotypes of mitochondrial fusion-defective mutants. The temperature sensitive fusion alleles, such as fzo1-1 and mgm1-5, cause mitochondrial membranes to fragment in cells under non-permissive conditions and cells lose mtDNA, and are unable to grow in the presence of non-fermentable carbon source glycerol. Inhibiting mitochondrial division rescues growth. The hits were tested by the assay provider in a malachite green assay. NIH Chemical Genomics Center [NCGC] NIH Molecular Libraries Probe Production Centers Network [MLPCN] MLPCN Grant: MH081279 Assay Submitter (PI): Jodi M. Nunnari
Malachite Green Reagent Malachite Green carbinol base- Aldrich 229105 Ammonium molybdate - Sigma A7302 For 100 mL Malachite Green reagent in 1N HCl 16 mL conc. HCL + 32 mL H20 = 48 mL 4N HCl 34 mg malachite green base into 40 mL 1N HCl (10 mL 4N HCl + 30 mL H20) 1 g ammonium molybdate in 15 mL 4N HCl Mix Solutions together. Bring up to […] with H2O. Filter using a 0.2 um tissue culture filter unit (has plastic bottle attached) store at 4 masculine C. (Avoid Glassware/Plastics washed in detergent. Mix solutions in 50 mL conical vials.) For 20 uL reaction volume 1.0 uL Test Drug or DMSO: Added first to each well […]: 25 mM Hepes/Pipes pH 7.0 (H/P) 2.0 uL: 50 mM MgCl2 (final 5mM) 2.32 uL: 1 M NaCl (with contributing protein salt, Final = 150mM) 13.4 uL per reaction. Can be mixed in larger volume (Mini Master Mix) 1.6 uL: Protein 7.5 uM or Protein Freezing Buffer. (Final = 0.6uM) After Protein Added to mini Master Mix, 15ul Total Master Mix added to each well with drug. 4 uL: 500 uM GTP (Final = 100uM), Dilute with 25 mM H/P, store on ice. 20 uL Total Volume Make Master Mix: (Calculate desired reactions and add a few for multi-channel pipetting volume). Multiply the number of desired reactions by 13.4 uL for total Mini Master volume. Multiply the number of desired reactions by 1.6 uL for total Protein volume. Mix, and keep on ice until added to wells. Add 15 uL of Master Mix to each reaction well, incubate with drug for 10 min. For Positive (No Drug) controls add 15 uL Master Mix to wells with only 1 uL DMSO. Make PFB (Protein Freezing Buffer) (no Protein) Master Mix. Multiply the number of desired reactions by 13.4 uL for total Mini Master volume. Multiply the number of desired reactions by 1.6 uL for total PFB volume. Mix, and keep on ice until added to wells Add 10 uL of PFBMaster Mix to each Phosphate Standards well, and 15 uL to each negative control well with DMSO. […]
For the compound `O=C1/C(=C\c2ccc(O)c(O)c2)SC(=S)N1Cc1ccccc1`, the inhibition was 94.2% (active). `CNC(=O)c1ccsc1NC(=O)C1CCN(S(=O)(=O)c2ccc(Cl)s2)CC1`: the inhibition entry is “inactive”. For `O=C(COc1ccccc1-c1ccccc1)NCc1cccc(Cl)c1` the value was “inactive”. As for `O=C(CCc1ccc(Oc2cc([N+](=O)[O-])cc([N+](=O)[O-])c2)cc1)Nc1cccc(Cl)c1`, the entry is “inactive”; as for `Cc1cc(-c2ccc(C)c(S(=O)(=O)NCc3ccc(Br)cc3)c2)on1`, “inactive”.

Regarding `CCCCCCSc1ccc([C@@H]2[C@@H]3C(=O)N(C)C(=O)[C@@H]3[C@]3(C(=O)OC)CCCCN23)cc1OC`, the inhibition entry was “inactive”. For `COc1ccc(-c2nn(-c3ccccc3)cc2/C=N/Nc2ccc3ccccc3n2)cc1OC` the value was “inactive”; for `COc1ccc(C(=O)Nc2cc3c(cc2N2CCCCC2)n(C)c(=O)n3C)cc1OC`, “inactive”. For `COc1ccc(NC(=O)CSCC(=O)N(C)Cc2ccc(Cl)c(Cl)c2)cc1` the value was “inactive”.

For `COc1ccc2ccccc2c1C(=O)/C=C\c1ccoc1`, the inhibition result was “inactive”. As for `CCCCC(c1nnnn1CC1CCCO1)N1CCN(c2nc3ccccc3s2)CC1` (stereo not drawn), the entry is “inactive”; as for `CCNc1ccc(Br)cc(C(=O)/C=C/c2ccc(Cl)cc2)c1=O`, 100% (active). For `Cc1cc(=O)oc2c(C(=O)/C=C\c3cccs3)c(O)ccc12` the value was “inactive”. For the compound `COc1ccc(/C(N)=N/OC(=O)C2CCC(=O)N2S(=O)(=O)c2ccc(C)cc2)cc1` (stereo not drawn), the inhibition entry was “inactive”. For `Cc1ccccc1N=C(NOCc1ccccc1)c1nonc1N` the value was “inactive”; for `Cc1ccc(-c2nnc(NC(=O)c3ccco3)o2)c(C)c1`, 74.4% (active). Regarding `Cc1cc(Cl)cc(Cl)c1OCCOc1cccc2cccnc12`, the inhibition entry is “inactive”. For `COc1cccc(C(=O)NC2CCN(C(=O)N3c4ccccc4Sc4ccccc43)CC2)c1` the value was “inactive”; for `N#Cc1ccc(-c2ccccc2)nc1SCC(=O)c1cc2ccccc2oc1=O`, “inactive”.

For the compound `CCN(CC)C(=O)CSc1nc2cc3c(cc2c(=O)n1CCCCCC(=O)NCc1ccc(OC)cc1)OCO3`, the inhibition entry was “inactive”. In the case of `COc1ccc(OC)c(/C=C2\SC(N3CCCC(C)C3)=NC2=O)c1` (stereo not drawn), the inhibition is 66.7% (active). For `O=C(Nc1cccc(Br)c1)c1ccccc1-c1ccccc1` the value was “inactive”.

With `O=C(N/N=C/c1cn(-c2cccs2)nc1-c1ccccc1)c1ccccc1Cl`, the inhibition result was “inactive”. For `N#Cc1c(NC(=O)c2ccc(Cn3cc(Br)cn3)o2)sc2c1CCCCCC2` the value was 97.3% (active). For `O=[N+]([O-])c1ccccc1SN(Cc1ccccc1)c1ccccn1` the value was “inactive”.

Take `O=C(Nc1nc(-c2cccs2)cs1)c1cccc(S(=O)(=O)N2CCCCC2)c1`: the inhibition entry was “inactive”. As for `O=C1N=C(N2CCN(c3ccccc3)CC2)S/C1=C/c1cccs1`, the entry is “inactive”; as for `C=CCN(c1ccccc1)S(=O)(=O)c1ccc2c(c1)NC(=O)C(C)S2` (stereo not drawn), “inactive”; as for `Cc1ccc(C)c(/C=C/C(=O)c2ccccc(=O)c2O)c1`, 73.2% (active). As for `Cc1ccc(Cl)cc1N1CCN(C(=O)c2noc(C)c2[N+](=O)[O-])CC1`, the entry is “inactive”; as for `O=C(/C=C/c1cccs1)N1CCC2(CC1)Oc1ccc(Cl)cc1C(=O)C21CC(c2cccnc2)=NO1` (stereo not drawn), “inactive”. For `Cc1ccc(NCc2n[nH]c(=S)n2-c2cccc(Cl)c2)cc1` the value was “inactive”; for `COc1cccc(C(Nc2ccccn2)c2c(NC(=O)c3ccco3)sc(C)c2C)c1` (stereo not drawn), “inactive”. Consider `COc1ccc(C(=O)CSc2ccc(-c3ccc(C)cc3)nn2)cc1`, for which the inhibition entry was “inactive”. For `Cc1cc(SCC(=O)c2ccc(Cl)cc2)nc(=O)[nH]1` the value was 96.8% (active). As for `COC(=O)c1c(NC(=O)c2ccc(C)o2)sc2c1CCCCC2`, the entry is “inactive”; as for `O=C(Nc1ccc(O)c2c(=O)cc(-c3cccc(Cl)c3)oc12)c1ccccc1Cl`, “inactive”; as for `O=c1[nH]c(C2CC2)nc2sc3c(c12)CCCC3`, “inactive”. `C=C(C)Cn1c(N2CC(C)CC(C)C2)nc2c1c(=O)[nH]c(=O)n2C` (stereo not drawn): the inhibition entry is “inactive”.

Take `COc1ccc(C(=O)Nc2nc(-c3cccs3)cs2)cc1`: the inhibition result was “inactive”. For `O=[N+]([O-])c1ccc(S(=O)(=O)N2CCN(C3CCN(Cc4ccccc4)CC3)CC2)cc1` the value was “inactive”; for `O=C(c1ccc(COc2ccc(Cl)cc2)o1)N1CCN(Cc2ccc3c(c2)OCO3)CC1`, “inactive”.

In the case of `CCCNC(=S)N1CCN(c2nc(C)nc3sc4c(c23)CCCC4)CC1`, the inhibition result was “inactive”. For the compound `O=C(/C=C/c1ccco1)Nc1ccc2nn(-c3ccccc3)nc2c1`, the inhibition result was “inactive”.

Regarding `Cc1c(C(=O)O)cccc1-c1ccc(/C=N/Nc2ccc(Br)cc2)o1`, the inhibition entry is “inactive”. For `O=C(c1cn(-c2ccccc2)nc1-c1cccs1)N1CCN(c2ccccn2)CC1` the value was “inactive”. Turning to `CCOC(=O)c1c(NC(=O)COc2ccccc2F)sc2c1CC(C)(C)NC2(C)C`, the inhibition result was “inactive”.

With `CC(Oc1cccc(Cl)c1)C(=O)Nc1cc(Cl)ccc1N1CCOCC1` (stereo not drawn), the inhibition entry was “inactive”.

As for `COc1ccc(C2=NOC(Cn3nc(C(=O)NCc4ccco4)cc3-c3ccccc3)C2)cc1` (stereo not drawn), the inhibition entry is “inactive”. For `O=C(Nc1nc(-c2ccncc2)cs1)C1c2ccccc2Oc2ccccc21` the value was “inactive”. As for `COc1ccc(NC(=O)CN(C)C(=O)c2ccccc2CCc2ccccc2)cc1`, the entry is “inactive”; as for `N#CC(Sc1ccccn1)c1ccc(Cl)cc1` (stereo not drawn), 65.5% (active). Turning to `Cc1ccc(S(=O)(=O)NC23CC4CC(CC(C4)C2)C3)cc1`, the inhibition entry was “inactive”.
